Laboratory results from PubChem BioAssay.
The source made the active and inactive calls. Unless noted, how the calls were made is not given here.

Tests used:
[1] = HepG2 liver cancer cell viability effects, profiling panel, resazurin fluorescence, 24 h, PK04 Diversity Set (AID 1172); settings: higher = more signal
[2] = basal S. cerevisiae growth modulation, no modifier, primary screen, OD600, strain BY4716, 24 h, basal condition (AID 1173); settings: OD600, 24 h, higher = more signal, called active from +8 up or from −8 down
[3] = MM1S myeloma cell viability, profiling panel, resazurin fluorescence, basal, 24 h, PK04 Diversity Set (AID 1174); settings: higher = more signal, called active from +8 up or from −8 down;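 further: MM1S multiple myeloma cell line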
[4] = target: Dihydroorotate dehydrogenase (quinone), mitochondrial (Plasmodium falciparum (isolate 3D7)) (UniProt Q08210); experiment: PfDHODH enzyme inhibitors, primary screen, biochemical, C-terminal His tag, absorbance 600 nm (AID 1175); settings: DCIP absorbance 600 nm, higher = more signal, called active from +8 up or from −8 down;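 further: recombinant parasite enzyme with a five histidine tag at its C terminus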
[5] = P. aeruginosa biofilm formation inhibitors, primary screen, strain PAO1, LB-PBS medium, absorbance 600 nm (AID 1176); settings: P. aeruginosa PAO1 growth/biofilm, A600, 12 h; higher = more signal
[6] = S. cerevisiae RM11-1a growth modifiers, primary screen, strain RM11-1a, OD600, basal, 24 h (AID 1177); settings: OD600, 24 h, higher = more signal, called active from +8 up or from −8 down;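 further: cultures grown under basal conditions with no added stressor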
[7] = E. coli acrAB mutant growth effects, primary screen, E. coli filamentation inducers, strain DRC39, OD650, 24 h (AID 1178); settings: higher = more signal, called active from +8 up or from −8 down;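 further: growth measured as culture turbidity by optical density at 650 nm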
[8] = E. coli acrAB mutant growth effects, primary screen, E. coli filamentation inducers, strain DRC39, OD650, 48 h (AID 1179);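 further: screen aims at cell division blockers that make cells filament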; settings: E. coli DRC39 delta-acrAB growth, higher = more signal, called active from +8 up or from −8 down
[9] = RPMI8226 myeloma cell viability, profiling panel, resazurin fluorescence, basal, 24 h, PK04 Diversity Set (AID 1180); settings: higher = more signal;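 further: RPMI8826 multiple myeloma cell line at 5000 cells per well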
[10] = target: E3 ubiquitin-protein ligase XIAP (Homo sapiens) (UniProt P98170); experiment: XIAP binders, primary screen, biophysical, small-molecule microarray, fluorescence 635 nm (AID 1181); settings: small-molecule microarray binding, higher = more signal;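 further: score merges 667 nm emission and signal to noise over triplicate slides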
[11] = test system: XIP peptide (Xip251-270) binding; experiment: small-molecule binders of XIP peptide, primary screen, biochemical, small-molecule microarray, fluorescence 635/667 nm, 0.1 µg/mL protein (AID 1182); settings: fluorescent protein binding, 635 nm, higher = more signal, called active from +8 up or from −8 down
[12] = test system: XIP peptide (Xip251-270); experiment: small-molecule binders of XIP peptide, primary screen, biochemical, small-molecule microarray, fluorescence 635/667 nm, 0.5 µg/mL protein (AID 1183); settings: small-molecule microarray binding, fluorescence 635 nm; higher = more signal
[13] = Plasmodium falciparum growth inhibition, primary screen, strain 3D7, DAPI fluorescence, 100 nL (AID 1184);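 further: parasites grown inside human red blood cells in medium with human serum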; settings: P. falciparum 3D7 growth, 3 d, higher = more signal
[14] = target: Homeobox protein Hox-A13 (Mus musculus) (UniProt Q62424); experiment: inhibitors of HoxA13-DNA binding, primary screen, biochemical, fluorescence polarization, labeled oligonucleotide (AID 1185); settings: 15 min, higher = more signal, called active from +8 up or from −8 down
[15] = inhibitors of hydroxyurea-induced Chk1 phosphorylation, primary screen, imaging, HeLa, phospho-Chk1 antibody, percent positive cells (AID 1186); settings: hydroxyurea-induced phospho-Chk1 immunofluorescence imaging, higher = more signal
[16] = inhibitors of hydroxyurea-induced Chk1 phosphorylation, primary screen, imaging, HeLa, phospho-Chk1 nuclear intensity (AID 1187); settings: hydroxyurea-induced phospho-Chk1 immunofluorescence imaging, higher = more signal

Dihydroorotate dehydrogenase (quinone), mitochondrial (Plasmodium falciparum (isolate 3D7)), sequence (Q08210 whole entry, looked up): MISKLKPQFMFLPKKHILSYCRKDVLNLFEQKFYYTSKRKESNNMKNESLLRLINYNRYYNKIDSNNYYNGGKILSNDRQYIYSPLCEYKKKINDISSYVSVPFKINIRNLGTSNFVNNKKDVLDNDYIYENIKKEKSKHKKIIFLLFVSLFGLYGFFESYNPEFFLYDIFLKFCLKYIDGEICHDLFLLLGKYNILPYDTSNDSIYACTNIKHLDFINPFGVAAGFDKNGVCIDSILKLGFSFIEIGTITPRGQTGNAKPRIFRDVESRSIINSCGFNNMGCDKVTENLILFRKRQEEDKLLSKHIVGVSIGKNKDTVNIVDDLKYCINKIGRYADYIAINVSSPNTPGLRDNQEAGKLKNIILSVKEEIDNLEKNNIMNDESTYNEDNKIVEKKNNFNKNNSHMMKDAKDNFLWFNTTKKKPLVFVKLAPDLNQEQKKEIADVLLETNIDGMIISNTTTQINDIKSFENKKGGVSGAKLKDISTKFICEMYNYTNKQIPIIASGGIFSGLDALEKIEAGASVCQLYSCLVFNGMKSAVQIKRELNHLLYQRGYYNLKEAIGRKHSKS
Homeobox protein Hox-A13 (Mus musculus), sequence (Q62424 whole entry, looked up): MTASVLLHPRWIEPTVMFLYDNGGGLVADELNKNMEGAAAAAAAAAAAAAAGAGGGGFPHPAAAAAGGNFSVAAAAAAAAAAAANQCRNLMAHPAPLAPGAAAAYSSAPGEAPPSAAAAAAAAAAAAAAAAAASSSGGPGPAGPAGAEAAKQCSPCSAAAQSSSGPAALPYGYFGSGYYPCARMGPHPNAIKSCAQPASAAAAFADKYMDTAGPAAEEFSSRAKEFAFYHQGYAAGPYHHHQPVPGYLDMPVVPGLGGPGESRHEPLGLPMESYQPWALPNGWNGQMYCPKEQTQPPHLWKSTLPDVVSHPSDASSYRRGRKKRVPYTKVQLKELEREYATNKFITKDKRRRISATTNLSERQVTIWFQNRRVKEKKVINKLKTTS
E3 ubiquitin-protein ligase XIAP (Homo sapiens), sequence (P98170 whole entry, looked up): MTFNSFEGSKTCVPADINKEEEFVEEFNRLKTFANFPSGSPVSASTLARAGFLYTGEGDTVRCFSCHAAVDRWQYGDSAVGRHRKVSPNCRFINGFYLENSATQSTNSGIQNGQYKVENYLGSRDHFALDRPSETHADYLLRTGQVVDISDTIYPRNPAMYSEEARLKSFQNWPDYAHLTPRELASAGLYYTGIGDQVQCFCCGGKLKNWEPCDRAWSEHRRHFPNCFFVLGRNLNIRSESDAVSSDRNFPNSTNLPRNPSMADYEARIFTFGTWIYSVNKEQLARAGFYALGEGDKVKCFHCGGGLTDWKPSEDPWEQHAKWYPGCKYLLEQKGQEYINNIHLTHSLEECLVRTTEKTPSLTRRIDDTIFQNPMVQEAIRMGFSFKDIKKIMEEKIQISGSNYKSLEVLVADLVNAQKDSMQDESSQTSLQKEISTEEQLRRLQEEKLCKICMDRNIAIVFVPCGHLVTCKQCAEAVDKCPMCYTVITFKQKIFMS

| Compound | z-score [1] | z-score [2] | z-score [3] | composite z-score [4] | z-score [5] | z-score [6] | z-score [7] | z-score [8] | z-score [9] | composite z-score [10] | composite z-score [11] | composite z-score [12] | z-score [13] | z-score [14] | z-score [15] | z-score [16] |
| --- | --- | --- | --- | --- | --- | --- | --- | --- | --- | --- | --- | --- | --- | --- | --- | --- |
| CCOC(=O)C1=CCC(c2cc3ccccc3[nH]2)N(CCN2CC(C(=O)OCC)=CCC2c2cc3ccccc3[nH]2)C1 (centres undefined) | -0.474 | 0.897 (inactive) | -1.98 (inactive) | 0.268 (inactive) | 0.878 (inactive) | 0.614 (inactive) | 0.852 (inactive) | -0.732 (inactive) | -0.458 | 1.16 | 0.401 (inactive) | 0.737 | -1.51 | -3.81 (inactive) | -0.852 (inactive) | -0.497 (inactive) |
| COC(=O)[C@@]1(Cc2ccccc2)[C@H]2c3cc(C(=O)N(C)C)n(CCSC(=N)N)c3C[C@H]2CN1C(=O)c1ccccc1 | -0.436 | 1.36 (inactive) | -0.399 (inactive) | 0.644 (inactive) | -0.0424 (inactive) | 0.0986 (inactive) | -0.456 (inactive) | -0.295 (inactive) | -0.374 | -0.0592 | -0.667 (inactive) | 0.903 | -0.118 | -3.8 (inactive) | 0.835 (inactive) | 0.849 (inactive) |
| COc1ccc([Si](C)(C)[C@H]2[C@H](CCO)O[C@@]3(C(=O)N(Cc4cccc(N5C(=O)c6ccccc6Oc6ccccc65)c4)c4ccccc43)[C@@H]2C)cc1 | -1.86 | -0.653 (inactive) | -2.97 (inactive) | 0.75 (inactive) | 1.01 (inactive) | 3.62 (inactive) | 1.42 (inactive) | 0.597 (inactive) | -4.05 | -0.115 | 0.505 (inactive) | 0.571 | -2.82 | -0.884 (inactive) | -0.432 (inactive) | -0.702 (inactive) |
| COc1ccc(C#Cc2ccc3c(c2)[C@]2(C(=O)N3)[C@H](C(=O)O)[C@H]3C(=O)O[C@H](c4ccccc4)[C@H](c4ccccc4)N3[C@@H]2c2ccccc2OCCO)cc1 | -0.638 | 0.0196 (inactive) | -2.53 (inactive) | -3.86 (inactive) | 3.23 (inactive) | 2.48 (inactive) | 0.761 (inactive) | -0.183 (inactive) | -5.64 | 0.013 | 1.89 (inactive) | 0.833 | -2.15 | -3 (inactive) | 0.135 (inactive) | 0.175 (inactive) |
| CCC(CC)C(O)C1C=CC2C(=O)N(c3ccccc3)C(=O)C2N1Nc1ccccc1F (centres undefined) | 0.85 | 0.153 (inactive) | -0.0479 (inactive) | 1.57 (inactive) | 0.67 (inactive) | -0.0886 (inactive) | -0.551 (inactive) | 0.164 (inactive) | 0.181 | 0.172 | 0.977 (inactive) | -0.243 | -0.0776 | -3.13 (inactive) | -0.121 (inactive) | -0.175 (inactive) |
| CC1CC/C=C\[C@H]2OC34C=CCN(Cn5nnc6ccccc65)C(=O)[C@H]3N(CCCCCCO)C(=O)[C@@H]4C2C(=O)O1 (some centres undefined) | 0.535 | -0.705 (inactive) | 0.501 (inactive) | -0.374 (inactive) | 0.137 (inactive) | 0.85 (inactive) | 0.816 (inactive) | 0.703 (inactive) | 1.16 | -0.244 | 0.0152 (inactive) | 0.217 | 0.21 | -3.02 (inactive) | -0.481 (inactive) | -0.521 (inactive) |
| Cc1ccccc1C(O)C1C=CC2C(=O)N(c3ccccc3)C(=O)C2N1Nc1ccccc1 (centres undefined) | -0.341 | -2.84 (inactive) | -0.516 (inactive) | 0.106 (inactive) | 0.956 (inactive) | 0.0725 (inactive) | -0.36 (inactive) | 0.372 (inactive) | -0.0175 | 0.265 | 0.766 (inactive) | 0.889 | -0.189 | -2.86 (inactive) | -1.2 (inactive) | -1.11 (inactive) |
| COC(=O)[C@@]1(Cc2ccccc2)N=C(c2ccc(OCCCO)cc2)O[C@H]1c1ccccc1CN=[N+]=[N-] | -4.1 | 1.24 (inactive) | -7.62 (inactive) | 0.468 (inactive) | 2.45 (inactive) | 2.85 (inactive) | 0.876 (inactive) | 0.93 (inactive) | -6.42 | 0.0549 | -0.139 (inactive) | 0.85 | -2.42 | -1.25 (inactive) | -0.727 (inactive) | -0.906 (inactive) |
| O=C(NC1CC1)[C@@H]1c2ccccc2C(=O)N(Cc2ccc(OC(F)(F)F)cc2)[C@H]1c1ccc(CO)cc1 | 1.26 | -0.327 (inactive) | 1.23 (inactive) | 0.347 (inactive) | -0.233 (inactive) | -0.544 (inactive) | 0.392 (inactive) | 1.11 (inactive) | 0.718 | -0.239 | 2.46 (inactive) | 0.0303 | 0.599 | -3.51 (inactive) | -0.453 (inactive) | -0.577 (inactive) |
